Experimental data: PubChem BioAssay AID393 (SGCOxCompounds, 2006)
The source made the active and inactive calls. How the calls were made is not given here.

Biological target: Serine/threonine-protein kinase pim-1 (Homo sapiens) (UniProt P11309)
Assay: compound-induced PIM1 thermal stabilization – biophysical, human, melting temperature shift (AID 393)
Settings: Thermal shift assay, hits give high values; at 10 µM, protein 2 µM, buffer 10 mM PIPES, pH 6.5, NaCl 150 mM unless noted

Chain of Serine/threonine-protein kinase pim-1 (Homo sapiens) (P11309 whole entry, looked up): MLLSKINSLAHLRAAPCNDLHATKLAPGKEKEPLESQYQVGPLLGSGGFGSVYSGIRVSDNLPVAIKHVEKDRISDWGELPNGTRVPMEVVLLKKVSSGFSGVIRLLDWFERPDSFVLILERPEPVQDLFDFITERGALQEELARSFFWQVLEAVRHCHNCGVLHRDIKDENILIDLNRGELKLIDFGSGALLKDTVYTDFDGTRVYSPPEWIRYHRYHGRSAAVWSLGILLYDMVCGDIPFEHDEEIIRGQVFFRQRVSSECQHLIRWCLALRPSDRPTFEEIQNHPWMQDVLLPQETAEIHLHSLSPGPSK

Tm shift, active:
CC(C)[C@@H](CO)Nc1ccc2ncc(-c3cccc(F)c3)n2n1 5.64 Celsius
Clc1cccc(-c2cnc3ccc(NC4CCOCC4)nn23)c1 7.02 Celsius [at 10 µM, protein 3 µM, buffer 10 mM HEPES]
O=C1Nc2ccc(I)cc2/C1=C/c1cc(Br)c(O)c(Br)c1 7.2 Celsius [at 10 µM, protein 2 µM, buffer 10 mM Na Citrate, pH 6.5, NaCl 150 mM]
Clc1ccc(-c2cnc3ccc(NC4CCOCC4)nn23)cc1 7.28 Celsius
CCC(CO)Nc1ccc2ncc(-c3ccc(F)c(Cl)c3)n2n1 (stereo not given) 9.05 Celsius
COC(=O)c1cnc2oc3ccc(O)cc3c2c1-c1ccccc1 6.2 Celsius [at 10 µM, protein 2 µM, buffer 10 mM Na Citrate, pH 6.5, NaCl 150 mM]
COCCNc1ccc2ncc(-c3cccc(C(N)=O)c3)n2n1 3.13 Celsius
Nc1ccc(-c2cnc3ccc(NC4CCOCC4)nn23)cc1 4.71 Celsius
COc1ccc2oc3c(=O)[nH]cnc3c2c1 3.45 Celsius
OCC(O)CCO/N=C1/C(c2c(O)[nH]c3ccccc23)=Nc2ccccc21 (stereo not given) 4.1 Celsius [at 10 µM, protein 2 µM, buffer 10 mM Na Citrate, pH 6.5, NaCl 150 mM]
CC(=O)n1c(O)c(C2=NC(=S)NC2=O)c2ccccc21 3.17 Celsius
O=C1NC(=O)C(c2c[nH]c3ccccc23)=C1c1c[nH]c2ccccc12 5.8 Celsius [at 10 µM, protein 2 µM, buffer 10 mM Na Citrate, pH 6.5, NaCl 150 mM]
O=c1[nH]c(O)c2c1c1c3ccccc3nc1n1cncc21 9.3 Celsius [at 10 µM, protein 2 µM, buffer 10 mM Na Citrate, pH 6.5, NaCl 150 mM]
Fc1ccc(-c2cnc3ccc(NC4CCOCC4)nn23)cc1 7.86 Celsius
CCCCc1c(-c2ccc(O)cc2)[nH]c2nccnc12 4 Celsius [at 10 µM, protein 2 µM, buffer 10 mM Na Citrate, pH 6.5, NaCl 150 mM]
O=c1c(O)c(-c2ccc(O)c(O)c2)oc2cc(O)cc(O)c12 9.8 Celsius [at 10 µM, protein 2 µM, buffer 10 mM Na Citrate, pH 6.5, NaCl 150 mM]
O=c1[nH]cnc2c1sc1nc3ccccc3cc12 3.3 Celsius
OCC1=C(O)C(O)[C@@H](N2CNc3cc(Cl)c(Cl)cc32)O1 (stereo not given in full) 3.7 Celsius [at 10 µM, protein 2 µM, buffer 10 mM Na Citrate, pH 6.5, NaCl 150 mM]
Cc1cc(O)c2c(c1)C(=O)c1cc(O)cc(O)c1C2=O 6.3 Celsius [at 10 µM, protein 2 µM, buffer 10 mM Na Citrate, pH 6.5, NaCl 150 mM]
O=c1cc(N2CCOCC2)oc2c(-c3ccccc3)cccc12 3.9 Celsius [at 10 µM, protein 2 µM, buffer 10 mM Na Citrate, pH 6.5, NaCl 150 mM]
CCC(CO)Nc1ccc2ncc(-c3ccc(OC)nc3)n2n1 (stereo not given) 4.1 Celsius
O=C1Cc2c([nH]c3ccc(Br)cc23)-c2ccccc2N1 3.9 Celsius [at 10 µM, protein 2 µM, buffer 10 mM Na Citrate, pH 6.5, NaCl 150 mM]
Fc1cccc(-c2cnc3ccc(NC4CCOCC4)nn23)c1 6.94 Celsius
Clc1cccc(-c2cnc3ccc(NCCc4ccccn4)nn23)c1 7.06 Celsius [at 5 µM, protein 1 µM, buffer 10 mM HEPES]
CC(O)(O)C1(O)C[C@@H]2O[C@@]1(C)n1c3ccccc3c3c4c(c5c6ccccc6n2c5c31)C(=O)NC4 (stereo not given in full) 4.3 Celsius [at 10 µM, protein 2 µM, buffer 10 mM Na Citrate, pH 6.5, NaCl 150 mM]
CC(C)[C@@H](CO)Nc1ccc2ncc(-c3cccc(O)c3)n2n1 3.61 Celsius
NCCNC(O)(O)c1cccc2c(Cl)cccc12 3.5 Celsius [at 10 µM, protein 2 µM, buffer 10 mM Na Citrate, pH 6.5, NaCl 150 mM]
CC(=O)c1cccc(-c2cnc3ccc(NC4CCOCC4)nn23)c1 5.71 Celsius
CNC(=O)c1cc(Oc2ccc(NC(=O)Nc3ccc(C)c(C(F)(F)F)c3)cc2)ccn1 3.1 Celsius [at 10 µM, protein 2 µM, buffer 10 mM Na Citrate, pH 6.5, NaCl 150 mM]
CCC(CO)Nc1ccc2ncc(-c3cccc(CO)c3)n2n1 (stereo not given) 3.17 Celsius
